Assay results as given in PubChem BioAssay (NCATS).
Inconclusive results are not listed. The source made the active and inactive calls. Unless noted, calls follow the shape of the dose curve; as a rule, active = well fitted curve in the direction sought with a large enough effect; inconclusive = small, poorly fitted or top-dose-only effect, or another doubt; inactive = no such curve, though single readings can be large; an effect the other way counts as inactive or inconclusive.

How the values were obtained:
[1] = qHTS for Inhibitors of Plasmodium falciparum (DD2) proliferation (AID 504314);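 also: parasite DNA measured by SYBR Green fluorescence after red cell lysis; plate controls were DMSO vehicle for no effect and artemisinin wells for full effect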
In short: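 Quantitative HTS growth inhibition: SYBR Green I binding to parasite DNA after 72 h drug exposure of infected erythrocytes (0.3% parasitemia, 2.5% hematocrit). Signals normalized per plate to inhibitor and vehicle wells.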

[2] = qHTS for Inhibitors of Plasmodium falciparum (7G8) proliferation (AID 504316);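 also: 0% = DMSO vehicle and -100% = 0.29 µM artemisinin full kill; nearly all actives have a fitted effect of over 65% in size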
In short: (§1)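 Erythrocytes infected with P. falciparum line (0.3% parasitemia, 2.5% hematocrit final) incubated with compounds 72 h at 37 °C, 5% CO2; SYBR Green lysis buffer added, fluorescence read next day. Normalized to 0.29 uM artemisinin and DMSO.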

[3] = qHTS for Inhibitors of Plasmodium falciparum (HB3) proliferation (AID 504318);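 also: 0% = DMSO vehicle and -100% = artemisinin control; nearly all actives have a fitted effect of over 60% in size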
In short: as §1

[4] = qHTS for Inhibitors of Plasmodium falciparum (CP250) proliferation (AID 504320);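 also: plate controls were DMSO vehicle for no effect and 0.29 µM artemisinin control for full effect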
In short: as §1

[5] = Cell Viability - BJ (AID 421; calls by dose curve;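 also: potency is read from the fitted curve at half-maximal effect; cells exposed to compound for 40 hours at 37 °C before readout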); conditions: BJ fibroblast viability, qHTS
In short: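 Cytotoxicity in human BJ foreskin fibroblasts is scored as loss of cellular ATP after a 40-hour exposure, measured by luciferase luminescence. Controls are DMSO and 100 uM tamoxifen.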

[6] = Cell Viability - HepG2 (AID 433; calls by dose curve;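 also: potency is read from the fitted curve at half-maximal effect; potency for ATP loss meaning cytotoxicity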); conditions: qHTS
In short: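 In this qHTS format, a 40 h, 37 °C compound incubation of HepG2 cells in complete medium precedes a 20 min CellTiter-Glo step at room temperature. Tamoxifen and doxorubicin serve as positive controls; Hill-equation fits yield AC50.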

[7] = Cell Viability - MRC5 (AID 434; calls by dose curve;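 also: potency is read from the fitted curve at half-maximal effect; potency reflects cytotoxicity seen as loss of intracellular ATP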); conditions: MRC5 lung fibroblast viability, qHTS
In short: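 qHTS cytotoxicity in human lung fibroblast MRC5 cells; 40 hr treatment, 37 °C; cellular ATP by luciferase luminescence; DMSO = 0%, 100 uM tamoxifen = 100% inhibition; Hill-fit AC50.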

[8] = Cell Viability - N2a (AID 540); conditions: N2a mouse neuroblastoma cell viability; at 92.2 µM (top of the series);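 also: plate controls were DMSO alone for no effect and tamoxifen control for full effect; nearly all actives have a fitted effect of over 45% in size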
In short: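 Mouse neuroblastoma N2a cells, 1500/well, exposed to compounds 40 h at 37 °C in complete medium. Viability measured as cellular ATP by CellTiter-Glo luminescence; AC50 from Hill fits of concentration-response.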

[9] = Cell Viability - NIH 3T3 (AID 541); conditions: NIH 3T3 cell viability, qHTS; at 92.2 µM (top of the series);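 also: plate controls were DMSO alone for no effect and tamoxifen positive control for full effect; nearly all actives have a fitted effect of over 25% in size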
In short: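 Mouse NIH 3T3 fibroblasts, 1000 cells/well, rested 5 hr at 37 °C, then exposed to compound for 40 hr at 37 °C in complete medium. Viability read as intracellular ATP by CellTiter-Glo luminescence; AC50 from Hill-equation fits of concentration-response data.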

[10] = Cell Viability - HUV-EC-C (AID 542); also: % is scaled to controls: 0 for no effect and ±100 for the full control effect; nearly all actives have a fitted effect of over 35% in size
In short: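 HUV-EC-C human vascular endothelial cells, 1000/well, exposed to compound for 40 hr at 37 °C in complete medium. Intracellular ATP was read by CellTiter-Glo luminescence. AC50 came from Hill-equation fits of concentration-response data.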

[11] = Cell Viability - Renal Proximal Tubule (AID 545);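 also: 0% = DMSO only and -100% = 100 µM tamoxifen; nearly all actives have a fitted effect of over 40% in size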
In short: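 In this qHTS format, normal rat kidney-derived proximal tubule cells in complete culture medium receive compound titrations, then sit 40 hours at 37 °C before luciferase-based ATP quantitation; potency is reported as AC50 from concentration-response curves.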

[12] = Cell Viability - Mesenchymal (AID 546);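 also: cells exposed to compound for 40 hours before reading; 0% = DMSO only and -100% = 100 µM tamoxifen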
In short: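 AC50 values reflect the drop in intracellular ATP in a human kidney mesenchymal line derived from normal glomeruli. Treatment lasts 40 hr at 37 °C in complete medium, and the signal comes from CellTiter-Glo luminescence.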

[13] = Cellular Toxicity (caspase-3) HepG2 (AID 654);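 also: cells exposed to compound for 16 hours before reading; 0% = DMSO alone and 100% = caspase signal from 100 µM tamoxifen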
In short: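 HepG2 cells (1500/well) were treated 16 h at 37 °C in complete medium, then caspase 3/7 activity was read by Caspase-Glo luminescence. Data were normalized to DMSO and 100 uM tamoxifen; AC50 came from Hill-equation fits of qHTS concentration-response.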

[14] = Cellular Toxicity (caspase-3) HUV-EC-C (AID 656);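 also: 0% = DMSO basal and 100% = 100 µM tamoxifen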
In short: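 Concentration-dependent caspase 3/7 induction was assessed in HUV-EC-C cells exposed for 16 hours. Data scaled between DMSO and tamoxifen (100 uM) controls.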

[15] = Cellular Toxicity (caspase-3) SHSY5Y (AID 657)
In short: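 Readout: caspase-cleaved peptide-aminoluciferin substrate driving luciferase light in SH-SY5Y neuroblastoma cells after 16 h treatment. Response normalized to DMSO and 10 uM staurosporine controls.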

[16] = Cellular Toxicity (caspase-3) BJ (AID 658);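 also: 0% = DMSO basal and 100% = 10 µM staurosporine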
In short: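 Readout: Caspase-Glo 3/7 luminescence increase in BJ cells after 16 hr treatment at 37 °C. Staurosporine and tamoxifen served as positive controls; AC50 values came from Hill modelling of data normalized to DMSO and 10 uM staurosporine.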

[17] = Cellular Toxicity (caspase-3) MRC-5 (AID 659);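 also: 0% = DMSO basal and 100% = 10 µM staurosporine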
In short: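 Concentration-dependent caspase 3/7 activation is measured in human normal lung fibroblasts (MRC-5) following 16-hour treatment. AC50 values come from standard Hill-equation modeling of luminescence normalized to DMSO and 10 uM staurosporine.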

[18] = Cellular Toxicity (caspase-3) Mesangial (AID 660);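 also: cells exposed to compound for 16 h before the caspase read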
In short: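 Human renal glomerular mesangial cells, 1000/well, 5 h at 37 C before 16 h compound treatment. Caspase-Glo 3/7 luminescence after 20 min; normalized to DMSO and 100 uM tamoxifen, AC50 from Hill fit.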

[19] = Cellular Toxicity (caspase-3) SK-N-SH (AID 661);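 also: 0% = DMSO basal and 100% = 10 µM staurosporine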
In short: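 Human SK-N-SH neuroblastoma cells, 1500/well, were exposed to compounds for 16 hours at 37 °C. Caspase-Glo 3/7 luminescence was normalized to DMSO (basal) and 10 uM staurosporine (100%), and AC50 came from a Hill fit.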

[20] = Cellular Toxicity (caspase-3) H-4-II-E (AID 663);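 also: cells exposed to compound for 16 hr before readout; 0% = DMSO basal and 100% = 100 µM tamoxifen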
In short: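 Apoptosis induction is scored as increased luminescence from caspase 3/7 substrate cleavage in rat hepatoma H-4-II-E cells exposed to compound for 16 hr. Activity is scaled between DMSO and 100 uM tamoxifen.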

[21] = Cellular Toxicity (caspase-3) Hek293 (AID 664);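 also: cells exposed to compound for 16 h at 37 °C before readout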
In short: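 HEK293 cells in complete medium treated 16 h at 37 °C, then Caspase-Glo 3/7 luminescence read after 20 min at room temperature. Normalized to DMSO and 100 uM tamoxifen; AC50 from Hill fit of concentration-response.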

[22] = Cellular Toxicity (caspase-3) N2a (AID 665);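 also: compound exposure lasted 16 h at 37 °C before readout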
In short: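 Mouse N2a neuroblastoma cells, 1500 per well, treated 16 h at 37 °C in complete medium; caspase-3/7 activity by Caspase-Glo luminescence after 1 h. Normalized to DMSO and 10 uM staurosporine; AC50 from Hill fits.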

[23] = Cellular Toxicity (caspase-3) NIH 3T3 (AID 666);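 also: 0% = DMSO basal and 100% = 100 µM tamoxifen stimulation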
In short: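 Mouse NIH 3T3 fibroblasts (1000/well) treated 16 h at 37 C; caspase-3/7 activity measured by Caspase-Glo 3/7 luminescence after 20 min. Normalized to DMSO and 100 uM tamoxifen; AC50 from Hill fits.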

[24] = Cellular Toxicity (caspase-3) Renal Proximal Tubule (AID 667);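 also: cells exposed to compound for 16 hours at 37 °C before detection; 0% = DMSO basal and 100% = 10 µM staurosporine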
In short: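 Caspase-Glo 3/7 read-out, rat primary kidney proximal tubule cells. Compound exposure 16 h, 37 °C; detection after 1 h at RT. Activity scaled to DMSO and 10 uM staurosporine.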

[25] = molecular target: Cytochrome P450 3A4 (Homo sapiens) (UniProt P08684); assay: qHTS Assay for Inhibitors and Substrates of Cytochrome P450 3A4 (AID 884); also: % is scaled to controls: 0 for no effect and ±100 for the full control effect; nearly all actives have a fitted effect of over 50% in size
In short: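 20 nM human CYP3A4 with 25 uM Luciferin-PPXE (at KM) in 200 mM KPO4, preincubated 10 min with compound; NADPH regeneration started a 60 min RT reaction. Luciferin detected by luminescence, normalized to 57 uM ketoconazole as full inhibition.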

[26] = Cell Viability - LYMP2-001 (AID 921);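 also: cells exposed to compound for 24 h at 37 °C; 0% = DMSO only and full inhibition = tetraoctylammonium bromide control wells; nearly all actives have a fitted effect of over 70% in size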
In short: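 A lymphoblastoid cell line of human origin was treated with library compounds across a concentration series for 24 hours, and viable cell number was estimated from ATP-driven luciferase light output. Hill modeling gave AC50.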

[27] = MultiTox-Fluor Cytotoxicity Assay - LYMP1-001 - Dead Cells (AID 946)
In short: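 Seed 2500 LYMP1-001 cells/well, incubate 5 hr at 37 C; add compound, 16 hr at 37 C; add MultiTox-Fluor reagent, 60 min RT; read dead-cell fluorescence Ex/Em=485/520. Normalize to DMSO and 15 uM tetraoctylammonium bromide.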

[28] = MultiTox-Fluor Cytotoxicity Assay - LYMP1-001 - Live Cells (AID 947);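 also: 0% = DMSO only and full inhibition = tetraoctylammonium bromide control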
[29] = Cell Viability - LYMP1-002 - Assay at 16 hr (AID 948);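 also: 0% = DMSO alone and full effect = 92 µM tetraoctylammonium bromide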
In short: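 In this qHTS, lymphoblastoid LYMP1-002 cells (human) receive compounds for 16 hr at 37 C. Viability is taken from CellTiter-Glo ATP luminescence, and AC50 derives from standard Hill fits.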

[30] = MultiTox-Fluor Cytotoxicity Assay - LYMP1-002 - Live Cells (AID 955); also: % is scaled to controls: 0 for no effect and ±100 for the full control effect
In short: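 Human lymphoblastoid LYMP1-002 cells, 2500/well, treated 16 h at 37 C in complete medium. Live-cell protease activity via GF-AFC fluorescence (Ex/Em 405/510) after 60 min reagent incubation; AC50 from Hill fits.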

[31] = MultiTox-Fluor Cytotoxicity Assay - LYMP1-003 - Dead Cells (AID 961); also: nearly all actives have a fitted effect of over 70% in size
In short: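 LYMP1-003 lymphoblastoid, 2500 cells/well, 5 hr settle then 16 hr cpd at 37 C; MultiTox-Fluor reagent 60 min RT; Ex/Em 485/520 dead-cell signal; norm. DMSO = 0%, 15 uM tetraoctylammonium bromide = 100%; Hill AC50.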

[32] = MultiTox-Fluor Cytotoxicity Assay - LYMP1-003 - Live Cells (AID 962);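 also: 0% = DMSO only and full loss = 92 µM tetraoctylammonium bromide; cytotoxic hits lower the live-cell protease signal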
In short: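 LYMP1-003 lymphoblastoid cells, 2500/well in complete medium, treated 16 h at 37 C; live-cell protease cleavage of GF-AFC read by fluorescence (Ex/Em 405/510) after 60 min reagent; AC50 from Hill fits of concentration-response.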

[33] = Cell Viability - LYMP1-003 - Assay at 24 hr (AID 963);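 also: plate controls were DMSO only for no effect and tetraoctylammonium bromide positive control for full effect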
In short: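 Human lymphoblastoid LYMP1-003 cells, 2500/well, treated 24 h at 37 C in complete medium. Viability read as intracellular ATP by CellTiter-Glo luminescence after 30 min at room temperature; AC50 from Hill-equation fits of qHTS concentration-response.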

[34] = Cell Viability - LYMP2-013 (AID 970);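 also: cells exposed to compound for 24 h at 37 °C; 0% = DMSO only and full inhibition = tetraoctylammonium bromide control; nearly all actives have a fitted effect of over 55% in size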
In short: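 Human lymphoblastoid LYMP2-013 cells, 2500/well, treated 24 h at 37 C in complete medium; viability as intracellular ATP by CellTiter-Glo luminescence after 30 min. AC50 from Hill fits of qHTS concentration-response.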

Cytochrome P450 3A4 (Homo sapiens), sequence (P08684 whole entry, looked up): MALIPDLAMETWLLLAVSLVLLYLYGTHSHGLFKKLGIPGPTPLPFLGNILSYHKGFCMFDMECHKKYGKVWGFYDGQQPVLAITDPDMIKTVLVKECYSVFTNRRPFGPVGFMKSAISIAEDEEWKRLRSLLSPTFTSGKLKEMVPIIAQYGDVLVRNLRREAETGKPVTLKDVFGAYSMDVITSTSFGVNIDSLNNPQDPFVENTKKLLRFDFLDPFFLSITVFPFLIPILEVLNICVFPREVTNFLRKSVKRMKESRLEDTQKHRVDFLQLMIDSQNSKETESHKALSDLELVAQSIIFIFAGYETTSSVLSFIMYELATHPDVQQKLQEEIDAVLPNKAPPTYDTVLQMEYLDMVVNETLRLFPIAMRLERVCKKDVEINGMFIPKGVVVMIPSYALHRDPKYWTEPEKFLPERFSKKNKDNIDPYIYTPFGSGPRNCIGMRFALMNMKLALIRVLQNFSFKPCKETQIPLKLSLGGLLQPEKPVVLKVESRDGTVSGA

COC(=O)[C@@]1(C=C2c3ccccc3[C@@H](OC)[C@@H]2C)[C@@H]2Oc3ccccc3[C@@H]21
inactive: outcome [1] | outcome [2] | Potency [3] | outcome [4]

CCOC(=O)[C@@]12[C@@H]3[C@@H](CCN3C(=O)N[C@H]1c1ccccc1)C2(C)C
inactive: outcome [1] | outcome [2] | Potency [3] | outcome [4]

CO[C@@H]1c2ccccc2[C@H]2C(C(=O)O)c3c(n(C)c4ccccc34)[C@H]2[C@H]1C (stereo not given in full)
inactive: outcome [1] | outcome [2] | outcome [4]

COC(=O)C1=NN=C(C(=O)OC)[C@@]2(C)c3ccccc3NC12 (stereo not given in full)
inactive: outcome [1] | outcome [2] | Potency [3] | outcome [4]

COC(=O)[C@@]1(C=C2c3ccc(F)cc3[C@@H](OC)[C@@H]2C)[C@@H]2Oc3ccccc3[C@@H]21
inactive: outcome [1] | outcome [4]

CCOC(=O)[C@]12C[C@]3(C)CCCN(C(=O)N[C@@H]1c1ccccc1)[C@@H]32
inactive: outcome [1] | outcome [2] | Potency [3] | outcome [4]

CCOC(=O)[C@]12C[C@@H]3OCCN(C(=O)N[C@@H]1c1ccccc1)[C@@H]32
inactive: outcome [1] | outcome [2] | Potency [3] | outcome [4]

COC(=O)C12CC3=CCC4C(=O)N(c5ccccc5)C(=O)C4C3Cc3ccccc3[C@H]1CNC2=O (stereo not given in full)
inactive: Potency [3] | outcome [4]

CC(=O)[C@@]12C3[C@@H](CCN3C(=O)N[C@H]1c1ccccc1)[C@H]2c1ccccc1 (stereo not given in full)
inactive: outcome [1] | Potency [3] | outcome [4]

CC(C)(c1ccc(OCC2CO2)cc1)c1ccc(OCC2CO2)cc1 (stereo not given)
inactive: Potency [5] > 92 µM | Potency [6] > 92 µM | Potency [7] > 92 µM | activity change, negative = cytotoxicity [8] -4.11% | activity change, negative = cytotoxicity [9] -5.07% | outcome [10] | outcome [11] | outcome [12] | outcome [13] | outcome [14] | outcome [15] | outcome [16] | outcome [17] | outcome [18] | outcome [19] | outcome [20] | outcome [21] | outcome [22] | outcome [23] | outcome [24] | Potency [25] | outcome [26] | Potency [27] | outcome [28] | outcome [29] | outcome [30] | Potency [31] | outcome [32] | outcome [33] | outcome [34]
